# Experimental data from PubChem BioAssay (NCATS).
# Inconclusive results are not listed. Calls of active or inactive are those of the source. Calls follow the shape of the full dose curve.
# Target: Cytochrome P450 1A2 (Homo sapiens) (UniProt P05177)
# Test: p450-cyp1a2 (AID 410);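 as to activity change, negative = inhibition: -100% = full effect of reference inhibitor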
# Settings: recombinant CYP1A2, luciferin-ME demethylation, luminescence; series mostly up to 57 µM; activity change, negative = inhibition: at the top concentration
# Summary of the method: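 O-Demethylation of luciferin 6' methyl ether by human CYP1A2 is monitored as luciferase luminescence. Substrate sits at Km (100uM); enzyme is 20nM. Values are scaled to 57 uM furafylline as maximal inhibition.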
# Potency is read from the fitted curve at half-maximal effect.
# Chain of Cytochrome P450 1A2 (Homo sapiens) (P05177 whole entry, looked up): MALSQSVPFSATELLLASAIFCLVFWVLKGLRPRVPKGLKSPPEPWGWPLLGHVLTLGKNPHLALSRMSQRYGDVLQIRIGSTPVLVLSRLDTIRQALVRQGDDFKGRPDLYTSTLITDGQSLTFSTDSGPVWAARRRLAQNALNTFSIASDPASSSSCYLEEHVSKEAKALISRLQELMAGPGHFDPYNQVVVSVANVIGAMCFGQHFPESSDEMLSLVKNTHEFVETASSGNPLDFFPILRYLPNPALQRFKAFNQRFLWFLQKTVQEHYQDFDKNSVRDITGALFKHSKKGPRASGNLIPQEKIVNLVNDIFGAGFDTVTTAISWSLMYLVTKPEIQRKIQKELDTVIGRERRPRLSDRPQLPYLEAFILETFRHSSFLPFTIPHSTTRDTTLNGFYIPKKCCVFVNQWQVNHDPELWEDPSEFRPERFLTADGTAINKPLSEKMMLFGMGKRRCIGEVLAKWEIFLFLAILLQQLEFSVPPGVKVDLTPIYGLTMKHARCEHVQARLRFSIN
SMILES,"activity change, negative = inhibition",Potency
COC(=O)[C@@]1(Cc2ccc(F)cc2)[C@@H]2C(=CC(=O)[C@H]2CC(=O)C(=O)N(C)C)CN1C(=O)c1ccccc1,-12.2% (inactive),–
C/C(=C\C1CCCCC1)C(NC(=O)c1ccc(C(F)(F)F)cc1)c1ccc(-c2ccccc2)cc1 (stereo not given),4.8% (inactive),–
CCc1c2c(nc3ccc(OC)cc13)COC2,–,0.794 µM (active)
CC1(C)C(=O)C(c2ccccc2)=C2CN3C(=O)N(CCc4ccccc4)C(=O)C3(Cc3ccccc3)C=C21 (stereo not given),–,6.31 µM (active)
C[C@H](CO)NC(=O)[C@@H]1C[C@H]1[C@@H](NP(=O)(c1ccccc1)c1ccccc1)c1ccccc1,-9.6% (inactive),–
COC(=O)[C@@]1(Cc2ccc(F)cc2)[C@H]2c3cc(C(=O)N(C)C)n(Cc4c(CO)[nH]cc(C)c4=O)c3C[C@H]2CN1C(=O)c1ccccc1,–,25.1 µM (active)
C[C@@]1(C(NC(=O)c2cccs2)c2ccc(-c3ccccc3)cc2)C[C@H]1C1CCCCC1 (stereo not given in full),-11% (inactive),–
COC(=O)[C@@]1(Cc2ccc(OC)cc2)[C@H]2c3cc(C(=O)N4CCCC4)n(Cc4ccc(Cl)c(C(F)(F)F)c4)c3C[C@H]2CN1C(=O)c1ccccc1,–,12.6 µM (active)
CCC/C=C(\CCC)C(NC(=O)c1ccc(C(F)(F)F)cc1)c1ccc(C(F)(F)F)cc1 (stereo not given),-16.4% (inactive),–
C[C@@H](C(=O)NCc1nc2ccccc2[nH]1)[C@@H]1C[C@@]1(C)[C@@H](NC(=O)OCc1ccccc1)c1ccccc1,–,12.6 µM (active)
C[C@@]1(C(NC(=O)Cc2ccccc2)c2ccc(-c3ccccc3)cc2)C[C@H]1C1CCCCC1 (stereo not given in full),0.4% (inactive),–
C[C@@H](C(=O)O)[C@@H]1C[C@@]1(C)[C@@H](NC(=O)OCc1ccccc1)c1ccccc1,-23.4% (inactive),–
CC(C)=C1C(=O)C(c2ccccc2)=C2CN3C(=O)N(CCc4ccccc4)C(=O)[C@]3(Cc3ccccc3)[C@H]21,-14.9% (inactive),–
COC(=O)C1(CC(C)C)C=C2C(=C(C(C)C)C(=O)C2C)CN1 (stereo not given),–,15.8 µM (active)
COC(=O)[C@H]1C[C@@H]1[C@H](NC(=O)Oc1ccc(F)cc1)c1ccccc1,–,1 µM (active)
CCCC1(C(=O)OC)C=C2C(=C(C)C(=O)C2C)CN1 (stereo not given),-20.6% (inactive),–
CCc1c2c(nc3cccc(C(C)C)c13)-c1cccc(=O)n1C2,–,0.501 µM (active)
COC(=O)[C@@H]1C[C@H]1[C@@H](NC(=O)c1cc(C)nn1C)c1ccccc1,–,15.8 µM (active)
C[C@@H](C(=O)Nc1ccc2ccccc2c1)[C@@H]1C[C@@]1(C)[C@@H](NC(=O)Oc1ccc(F)cc1)c1ccccc1,-19.8% (inactive),–
COC(=O)[C@H]1C[C@@H]1[C@H](NC(=O)c1cnccn1)c1ccccc1,–,15.8 µM (active)

SMILES,"activity change, negative = inhibition",Potency
C[C@@H](C(=O)Nc1ccc2ccccc2c1)[C@@H]1C[C@@]1(C)[C@@H](NC(=O)c1ccncc1Cl)c1ccccc1,–,25.1 µM (active)
CCCC1(C(=O)OC)C=C2C(=C(C(C)C)C(=O)C2C)CN1 (stereo not given),-20.3% (inactive),–
C#CCCCC(=O)Nc1ccccc1,–,20 µM (active)
COC(=O)[C@@]1(Cc2ccc(F)cc2)[C@H]2c3cc(C(=O)N4CCCC4)n(Cc4ccc(Cl)c(C(F)(F)F)c4)c3C[C@H]2CN1C(=O)c1ccccc1,-8.6% (inactive),–
CCCCCC1=C2CNC(C)(C(=O)OC)C=C2C(C)C1=O (stereo not given),–,25.1 µM (active)
COC(=O)[C@@H]1C[C@H]1[C@@H](NC(=O)c1cc(C)on1)c1ccccc1,–,20 µM (active)
COC(=O)[C@@]1(Cc2ccccc2)[C@H]2c3cc(C(=O)N4CCCC4)n(CCc4ccccn4)c3C[C@H]2CN1C(=O)c1ccccc1,-11.2% (inactive),–
C[C@@H](C(=O)Nc1ccc2ccccc2c1)[C@H]1C[C@]1(C)[C@H](NS(=O)(=O)c1ccc(-c2ccccc2)cc1)c1ccccc1,–,15.8 µM (active)
COC(=O)C1(Cc2ccccc2)C=C2C(=C(C)C(=O)C2C)CN1 (stereo not given),–,10 µM (active)
C[C@H]1C2=C3C(CC[C@H]4C(OCc5ccc(F)cc5C(F)(F)F)OC[C@](C)([C@@H]34)N(C(=O)OC(C)(C)C)C2)C(CO)C1CO (stereo not given in full),–,15.8 µM (active)
O=C(NCc1nc2ccccc2[nH]1)[C@H]1C[C@@H]1[C@H](NP(=O)(c1ccccc1)c1ccccc1)c1ccccc1,–,15.8 µM (active)
CC[C@H]1C2=C3C(CC[C@H]4C(OCc5ccc(F)cc5C(F)(F)F)OC[C@](C)([C@@H]34)N(C(=O)OC(C)(C)C)C2)C(COC)C1COC (stereo not given in full),-11.5% (inactive),–
CCCC/C=C/C(NC(=O)C(C)(C)C)c1ccccc1 (stereo not given),–,20 µM (active)
COC(=O)[C@@H]1C[C@H]1[C@@H](NC(=O)c1cccnc1)c1ccccc1,–,12.6 µM (active)
CCCC[C@H]1C[C@@H]1[C@@H]1N(P(=O)(c2ccccc2)c2ccccc2)C[C@@](O)(c2ccccc2)CC12CC2,-2% (inactive),–
OC1c2ccccc2-c2nc3ccccc3cc21 (stereo not given),–,0.126 µM (active)
C=C(CC1([C@@H](NP(=O)(c2ccccc2)c2ccccc2)[C@H]2C[C@@H]2CCN(C(=O)OCC)S(=O)(=O)c2ccc(C)cc2)CC1)c1ccccc1,-5.8% (inactive),–
COC(=O)C1(C)C=C2C(=C(c3ccccc3)C(=O)C2C)CN1 (stereo not given),–,15.8 µM (active)
CCCCCC1=C2CNC(CCC)(C(=O)OC)C=C2C(C)C1=O (stereo not given),–,31.6 µM (active)
COC(=O)[C@H]1C[C@@H]1[C@H](NC(=O)c1cc(C)on1)c1ccccc1,–,15.8 µM (active)
